Assay results reported in PubChem BioAssay (NCATS).
Results filed as inconclusive are left out. The source made the active and inactive calls. Calls come from the whole dose curve; as a rule, active = well fitted cell-killing curve with a large enough effect; inconclusive = small, poorly fitted or top-dose-only effect, or effect the other way; inactive = no such curve, though single readings can be large or run the other way.

How the values were obtained:
[1] = Quantitative High-Throughput drug screen in 47 multiple myeloma cell lines against the NCATS MIPE library collection: MM1R_ATCC cell viability assay (AID 1918981); note: nearly all actives have a fitted effect of over 35% in size
Summary of the method: (§1)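 500 cells/well per myeloma line exposed to pinned MIPE 4.0 compounds for 48 h at 37 °C, 5% CO2. Viability read as ATP by CellTiter-Glo luminescence, normalised to DMSO-only (100%) and media-only (0%) wells.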

[2] = Quantitative High-Throughput drug screen in 47 multiple myeloma cell lines against the NCATS MIPE library collection: LP1_DSMZ cell viability assay (AID 1918982); note: nearly all actives have a fitted effect of over 35% in size
Summary of the method: as §1

[3] = Quantitative High-Throughput drug screen in 47 multiple myeloma cell lines against the NCATS MIPE library collection: KMS28PE_JCRB cell viability assay (AID 1918983); note: nearly all actives have a fitted effect of over 35% in size
Summary of the method: as §1

[4] = Quantitative High-Throughput drug screen in 47 multiple myeloma cell lines against the NCATS MIPE library collection: L363_DSMZ cell viability assay (AID 1918984); note: nearly all actives have a fitted effect of over 40% in size
Summary of the method: as §1

[5] = Quantitative High-Throughput drug screen in 47 multiple myeloma cell lines against the NCATS MIPE library collection: OCIMY5_PLB cell viability assay (AID 1918988); note: nearly all actives have a fitted effect of over 65% in size
Summary of the method: as §1

[6] = Quantitative High-Throughput drug screen in 47 multiple myeloma cell lines against the NCATS MIPE library collection: OPM1_PLB cell viability assay (AID 1918989); note: nearly all actives have a fitted effect of over 40% in size
Summary of the method: as §1

[7] = Quantitative High-Throughput drug screen in 47 multiple myeloma cell lines against the NCATS MIPE library collection: SKMM1_PLB cell viability assay (AID 1919863); conditions: SKMM1 myeloma viability, CellTiter-Glo ATP, 48 h; viability: hits give low values; note: nearly all actives have a fitted effect of over 35% in size
Summary of the method: as §1

[8] = Quantitative High-Throughput drug screen in 47 multiple myeloma cell lines against the NCATS MIPE library collection: U266_ATCC cell viability assay (AID 1919864); note: nearly all actives have a fitted effect of over 35% in size
Summary of the method: as §1

[9] = Quantitative High-Throughput drug screen in 47 multiple myeloma cell lines against the NCATS MIPE library collection: XG6_PLB cell viability assay (AID 1919865); note: nearly all actives have a fitted effect of over 40% in size
Summary of the method: as §1

[10] = Quantitative High-Throughput drug screen in 47 multiple myeloma cell lines against the NCATS MIPE library collection: XG1_PLB cell viability assay (AID 1919866); note: nearly all actives have a fitted effect of over 35% in size
Summary of the method: as §1

[11] = Quantitative High-Throughput drug screen in 47 multiple myeloma cell lines against the NCATS MIPE library collection: VP6_DJ cell viability assay (AID 1919867); note: nearly all actives have a fitted effect of over 40% in size
Summary of the method: as §1

[12] = Quantitative High-Throughput drug screen in 47 multiple myeloma cell lines against the NCATS MIPE library collection: UTMC2_PLB cell viability assay (AID 1919868); conditions: CellTiter-Glo ATP luminescence, 48 h; viability (% of DMSO control): at 45.8 µM (top of the series); note: nearly all actives have a fitted effect of over 55% in size
Summary of the method: as §1

[13] = Quantitative High-Throughput drug screen in 47 multiple myeloma cell lines against the NCATS MIPE library collection: PE2_PLB cell viability assay (AID 1919869); note: nearly all actives have a fitted effect of over 35% in size
Summary of the method: as §1

[14] = Quantitative High-Throughput drug screen in 47 multiple myeloma cell lines against the NCATS MIPE library collection: RPMI8226_ATCC cell viability assay (AID 1919871); note: nearly all actives have a fitted effect of over 30% in size
Summary of the method: as §1

[15] = Quantitative High-Throughput drug screen in 47 multiple myeloma cell lines against the NCATS MIPE library collection: KMS11_JCRBsus cell viability assay (AID 1919873); note: nearly all actives have a fitted effect of over 50% in size
Summary of the method: as §1

[16] = Quantitative High-Throughput drug screen in 47 multiple myeloma cell lines against the NCATS MIPE library collection: KMS28BM_JCRB cell viability assay (AID 1919874); note: nearly all actives have a fitted effect of over 35% in size
Summary of the method: as §1

[17] = Quantitative High-Throughput drug screen in 47 multiple myeloma cell lines against the NCATS MIPE library collection: KMS34_JCRB cell viability assay (AID 1918985); note: nearly all actives have a fitted effect of over 40% in size
Summary of the method: as §1

[18] = Quantitative High-Throughput drug screen in 47 multiple myeloma cell lines against the NCATS MIPE library collection: PCM6_Riken cell viability assay (AID 1919870); note: nearly all actives have a fitted effect of over 30% in size
Summary of the method: as §1

[19] = Quantitative High-Throughput drug screen in 47 multiple myeloma cell lines against the NCATS MIPE library collection: OCIMY7_PLB cell viability assay (AID 1918987); conditions: OCI-MY7 myeloma viability, CellTiter-Glo ATP, 48 h; viability (% of DMSO): at 45.8 µM (top of the series); note: nearly all actives have a fitted effect of over 65% in size
Summary of the method: as §1

[20] = Quantitative High-Throughput drug screen in 47 multiple myeloma cell lines against the NCATS MIPE library collection: OPM2_DSMZ cell viability assay (AID 1919872); note: nearly all actives have a fitted effect of over 30% in size
Summary of the method: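 Steps: seed 500 cells per well; pin-transfer MIPE 4.0 library; incubate 48 h at 37C, 5% CO2, humidified; add CellTiter-Glo, 5 min room temperature; read luminescence.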
Potency is the fitted concentration of half-maximal effect.

CNC1CCC(N(Cc2cccc(-c3ccncc3)c2)C(=O)c2sc3c(F)ccc(F)c3c2Cl)CC1 (stereo unspecified)
active: Potency [1] 18.7 µM | Potency [2] 23.5 µM | Potency [3] 16.6 µM | Potency [4] 11.8 µM | Potency [5] 18.7 µM | Potency [6] 13.2 µM | Potency [7] 18.7 µM | Potency [8] 18.7 µM | Potency [9] 14.8 µM | Potency [10] 18.7 µM | Potency [11] 13.2 µM | Potency [12] 20.9 µM | Potency [13] 10.5 µM | Potency [14] 18.7 µM | Potency [15] 9.35 µM | Potency [16] 26.4 µM

Cc1cnc(C(=O)O)c[n+]1[O-]
inactive: Potency [1] | Potency [2] | Potency [4] | Potency [6] | Potency [8] | Potency [9] | Potency [10] | Potency [12] | Potency [13] | Potency [18] | Potency [15] | Potency [16]
active: Potency [3] 23.5 µM | Potency [17] 4.18 µM

CO[C@H]1C[C@@H]2CC[C@@H](C)[C@@](O)(O2)C(=O)C(=O)N2CCCC[C@@H]2C(=O)O[C@H]([C@@H](C)C[C@@H]2CC[C@H](O)[C@H](OC)C2)CC(=O)[C@H](C)C=C(C)[C@@H](O)[C@@H](OC)C(=O)[C@H](C)C[C@H](C)C=CC=CC=C1C
inactive: Potency [1] | Potency [2] | Potency [3] | Potency [4] | viability [7] 82.9% | Potency [9] | Potency [20]
active: Potency [19] 14.8 µM

Cc1c(O)cccc1C(=O)N[C@@H](CSc1ccccc1)[C@H](O)CN1C[C@H]2CCCC[C@@H]2C[C@@H]1C(=O)NC(C)(C)C
active: Potency [1] 18.7 µM | Potency [2] 20.9 µM | Potency [3] 20.9 µM | Potency [4] 20.9 µM | Potency [17] 18.7 µM | Potency [19] 14.8 µM | Potency [5] 23.5 µM | Potency [6] 18.7 µM | Potency [7] 20.9 µM | Potency [8] 18.7 µM | Potency [9] 29.6 µM | Potency [10] 23.5 µM | Potency [11] 18.7 µM | Potency [12] 23.5 µM | Potency [13] 26.4 µM | Potency [18] 18.7 µM | Potency [14] 18.7 µM | Potency [20] 26.4 µM | Potency [15] 18.7 µM | Potency [16] 20.9 µM

CO[C@H]1C=CC=C(C)C(=O)NC2=CC(=O)C(NCCN(C)C)=C(C[C@@H](C)C[C@H](OC)[C@@H](O)[C@@H](C)C=C(C)[C@@H]1OC(N)=O)C2=O
active: Potency [1] 0.0296 µM | Potency [2] 0.418 µM | Potency [3] 0.0166 µM | Potency [17] 0.0132 µM | Potency [19] 0.0662 µM | Potency [5] 0.0118 µM | Potency [6] 0.0662 µM | Potency [7] 0.372 µM | Potency [8] 0.0662 µM | Potency [9] 0.105 µM | Potency [10] 0.0372 µM | Potency [12] 0.0662 µM | Potency [13] 0.0935 µM | Potency [14] 0.0469 µM | Potency [20] 0.0743 µM | Potency [15] 0.0093 µM | Potency [16] 0.166 µM

COc1cc2nc(-c3ccc(N4CCN(C)CC4)cc3)nc(NCCN3CCOCC3)c2cc1OC
active: Potency [1] 0.0118 µM | Potency [2] 0.132 µM | Potency [3] 0.0662 µM | Potency [4] 0.132 µM | Potency [17] 0.0209 µM | Potency [5] 0.0187 µM | Potency [6] 0.166 µM | Potency [7] 0.132 µM | Potency [8] 0.0209 µM | Potency [9] 0.166 µM | Potency [10] 0.0372 µM | Potency [11] 0.187 µM | Potency [12] 0.935 µM | Potency [13] 0.148 µM | Potency [14] 0.0833 µM | Potency [20] 3.32 µM | Potency [15] 0.0935 µM | Potency [16] 0.105 µM

CCc1ccc(OCc2ccccc2C(=O)Nc2ccc3nc(C)cc(N)c3c2)cc1
active: Potency [1] 3.32 µM | Potency [2] 8.33 µM | Potency [3] 8.33 µM | Potency [4] 1.18 µM | Potency [17] 7.43 µM | Potency [5] 7.43 µM | Potency [6] 1.32 µM | Potency [7] 6.62 µM | Potency [8] 5.9 µM | Potency [9] 1.05 µM | Potency [10] 1.48 µM | Potency [11] 1.32 µM | Potency [12] 3.32 µM | Potency [13] 2.35 µM | Potency [14] 6.62 µM | Potency [20] 9.35 µM | Potency [15] 1.48 µM | Potency [16] 1.18 µM

O=C(Nc1cccc(Br)c1)c1cccc(S(=O)(=O)N2CCCCCC2)c1
active: Potency [1] 18.7 µM | Potency [2] 10.5 µM | Potency [3] 23.5 µM | Potency [4] 13.2 µM | Potency [5] 18.7 µM | Potency [6] 18.7 µM | Potency [9] 14.8 µM | Potency [10] 16.6 µM | Potency [11] 16.6 µM | Potency [15] 18.7 µM

CC(=O)N(C)C1(c2ccccc2)CCN(CCC[C@]2(c3ccc(Cl)c(Cl)c3)CCCN(C(=O)c3ccccc3)C2)CC1
active: Potency [1] 23.5 µM | Potency [2] 26.4 µM | Potency [3] 20.9 µM | Potency [4] 5.9 µM | Potency [19] 14.8 µM | Potency [5] 18.7 µM | Potency [6] 18.7 µM | Potency [8] 23.5 µM | Potency [9] 8.33 µM | Potency [10] 14.8 µM | Potency [11] 13.2 µM | Potency [13] 20.9 µM | Potency [18] 13.2 µM | Potency [14] 23.5 µM | Potency [15] 9.35 µM | Potency [16] 20.9 µM

O=C1c2ccccc2-[n+]2ccc3c([nH]c4ccccc43)c21
active: Potency [1] 2.09 µM | Potency [2] 2.35 µM | Potency [3] 2.35 µM | Potency [4] 3.72 µM | Potency [17] 0.833 µM | Potency [19] 0.264 µM | Potency [5] 1.05 µM | Potency [6] 0.935 µM | Potency [7] 2.96 µM | Potency [8] 2.35 µM | Potency [9] 1.48 µM | Potency [10] 1.05 µM | Potency [12] 1.32 µM | Potency [13] 1.87 µM | Potency [18] 0.59 µM | Potency [14] 2.96 µM | Potency [20] 2.64 µM | Potency [15] 1.05 µM | Potency [16] 1.32 µM
